PubChem BioAssay AID777 (Sanford-Burnham Center for Chemical Genomics, 2007)
The whole screen tested about 96,000 compounds, of which about 19,000 (20%) were called active. Only a sample is shown. Unmarked numbers belong to inactive results.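 The calls were made as follows: active = blocking of liver enzyme CYP2C9 beyond about 50% at 5 µM (limit read from the data); inactive = the rest.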

The compounds below were run against Cytochrome P450 2C9 (Homo sapiens) (UniProt P11712) (assay: blockers of cytochrome P450 2C9 activity – biochemical, luminescence, ADME assay, primary screen (AID 777)). Conditions: CYP2C9 Supersomes, luciferin-H conversion, at 5 µM, active compounds read high.
Cytochrome P450 2C9 (Homo sapiens), sequence (P11712 whole entry, looked up): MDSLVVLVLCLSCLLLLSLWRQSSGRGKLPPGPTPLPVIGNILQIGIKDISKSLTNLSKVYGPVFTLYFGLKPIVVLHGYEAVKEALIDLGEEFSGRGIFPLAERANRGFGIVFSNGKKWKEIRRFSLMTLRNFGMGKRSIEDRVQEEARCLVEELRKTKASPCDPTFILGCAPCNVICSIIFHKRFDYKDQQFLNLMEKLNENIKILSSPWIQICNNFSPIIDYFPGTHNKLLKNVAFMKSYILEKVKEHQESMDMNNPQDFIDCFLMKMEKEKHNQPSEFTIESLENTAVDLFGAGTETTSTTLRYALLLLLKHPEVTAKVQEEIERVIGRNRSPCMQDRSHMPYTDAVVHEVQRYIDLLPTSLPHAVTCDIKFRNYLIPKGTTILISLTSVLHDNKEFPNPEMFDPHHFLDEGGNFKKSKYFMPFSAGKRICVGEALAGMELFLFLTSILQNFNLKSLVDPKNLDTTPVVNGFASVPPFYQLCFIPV

Structure (SMILES) | inhibition
Cc1cccc(N2CCN(S(=O)(=O)c3ccc4[nH]c(=O)c(=O)[nH]c4c3)CC2C)c1 (stereo unspecified) | 52.5% (active)
COC(=O)c1ccccc1NC(=O)c1ccccc1NS(C)(=O)=O | 80.6% (active)
COc1ccccc1N1CCN(C(=O)c2cn(-c3ccccc3)nc2-c2cccnc2)CC1 | 92% (active)
FC(F)(F)c1cc(C(F)(F)F)c2ccc(N3CCN(c4ccccc4)CC3)nc2n1 | -7.6%
CSc1ccc(S(=O)(=O)NC2CCCCC2)cc1 | 17.8%
O=C1NC(Nc2nc3ccccc3s2)(C(F)(F)F)C(=O)N1C1CCCCC1 (stereo unspecified) | 85.2% (active)
Cc1ccc(S(=O)(=O)N2CCCC2C(=O)NCc2ccco2)cc1 (stereo unspecified) | -48.4%
CCN1CCN(C(=O)c2ccccc2N(C)S(=O)(=O)c2ccc(C)cc2)CC1 | -1.6%
CCCCc1nnc(NC(=O)CS(=O)(=O)Cc2ccccc2)s1 | 44.7%
CC1Cc2ccccc2N1C(=O)c1cc2sccc2n1Cc1ccccc1 (stereo unspecified) | 61.6% (active)
Cc1cc(C)c2cc(CN(Cc3cccs3)Cc3nnnn3CC3CCCO3)c(=O)[nH]c2c1 (stereo unspecified) | 75.5% (active)
O=c1c2ccccc2nc2n1C(CSc1ccc(F)cc1)CN2 (stereo unspecified) | 1.1%
CCOc1ccc(C(=O)NCCCN2CCCC2=O)cc1 | 12.3%
O=C(Oc1ccccc1)c1ccc2nccnc2c1 | 17%
O=C(CCCN1C(=O)CCC1=O)Nc1ccc(Cl)c(C(F)(F)F)c1 | -25.8%
CCN(CC)C(=O)CSc1nnc(C2CCCCC2)o1 | 5.7%
Cc1ccc(S(=O)(=O)N/N=C\c2cc3c(cc2[N+](=O)[O-])OCO3)cc1 | -13%
Cn1c(=O)n(C)c2cc(CNc3ccc(N4CCOCC4)c(C(=O)O)c3)ccc21 | -13.6%
CC1CC(C)CN(C/C=C/c2ccccc2[N+](=O)[O-])C1 (stereo unspecified) | 9.8%
CN1CCN(C(=O)Cn2c(C(F)(F)F)nc3ccccc32)CC1 | -8.1%
CN1C(=O)CC(N2CCN(c3ccccn3)CC2)C1=O (stereo unspecified) | 7.7%
OC(COc1ccc2c(c1)CCC2)CN1CCN(c2cccc(Cl)c2)CC1 (stereo unspecified) | -14.4%

Structure (SMILES) | inhibition
Cc1ccc(SC(=O)COc2ccc(C)c(C)c2)cc1 | 13.5%
CC1=CC(C)(C)Nc2ccc(OC(=O)C(Cc3ccccc3)N3C(=O)C4CCCCC4C3=O)cc21 (stereo unspecified) | 72.8% (active)
O=S(=O)(c1ccc(Sc2nnc3ccccn23)nc1)N1CCOCC1 | -4.9%
CC(C)(C)NC(=O)Cn1cnc([N+](=O)[O-])n1 | -14.1%
CCC(CC)C(=O)Nc1cccc(C(=O)N2CCCC2)c1 | 12.7%
CC(=O)N/C(=C/c1ccc(Cl)cc1)C(=O)NCCc1c[nH]c2ccccc12 | -168%
CS(=O)(=O)c1sc2nc(-c3ccccc3)cc(-c3ccccc3)c2c1N | 19%
CN1CCCN(S(=O)(=O)c2ccc3c(c2)OCCO3)CC1 | -7.5%
CCCCNC(=O)c1ccccc1NC(=O)c1ccccc1N(C)S(C)(=O)=O | -0.4%
CC(N)C12CC3CC(CC(O)(C3)C1)C2 (stereo unspecified) | -4%
CC(=O)c1ccc2c(ccc3ccccc32)c1 | 40.7%
Clc1ccc(-c2cc(COc3ccccc3)no2)cc1Cl | -0.8%
O=C(CN1C(=O)CSc2ncccc21)N1CCOCC1 | 41.4%
Cc1ccc(N(CC(O)CN2CCCC2)S(=O)(=O)c2ccccc2)cc1 (stereo unspecified) | 27.2%
CCCCNC(=O)c1onc(CSc2cccc(OC)c2)c1C(=O)O | 82.5% (active)
O=C(CNC(=O)c1ccccc1)NCC(=O)OCc1ccc(Cl)cc1 | 4.4%
Nn1c(SCC(=O)NC2CCCC2)nnc1-c1ccccc1F | 8.6%
CC1CC(C)CN(CC(=O)Nc2ccc(S(N)(=O)=O)cc2)C1 (stereo unspecified) | 15.7%
O=C(Nc1ccccc1)c1nnsc1S(=O)(=O)c1ccc(Cl)cc1 | 74.9% (active)
CN1CCN(Cc2nc3c(c(=O)n(C)c(=O)n3C)n2Cc2cccc3ccccc23)CC1 | -8.7%
Cn1c(=O)c2c(ncn2CC(=O)N2CCN(c3ccccc3)CC2)n(C)c1=O | 6.8%
Cn1c2ccccc2n2c(=O)c(=O)n(CC(=O)c3ccc(F)cc3)nc12 | -18%

Structure (SMILES) | inhibition
COC(=O)c1c(CCl)noc1C(=O)NC(C)C | -0.5%
Cc1ccc(OC(=O)c2ccccc2C(=O)OCC(F)(F)C(F)F)cc1 | 84.1% (active)
CCc1ccc(CNC(=O)CCc2nc(-c3cccs3)no2)cc1 | 70.4% (active)
Cc1cc(C)c(C#N)c(SCc2ccc3c(c2)OCO3)n1 | 90.5% (active)
Cc1ccc2[nH]c(=O)c(-c3nc4c(C)cccn4c3NCc3ccco3)cc2c1 | 13%
CCCNS(=O)(=O)c1ccc(CCC(=O)NCc2cccnc2)cc1 | 76.8% (active)
CCC(C)(C)NC(=O)C(c1cccn1C)N(Cc1ccc(C)cc1)C(=O)Cn1nnc2ccccc21 (stereo unspecified) | 28.4%
O=C(NCCc1ccco1)c1nn(Cc2ccccc2)c(=O)c2ccccc12 | 7.4%
CCn1c(/C=C/c2ccc([N+](=O)[O-])o2)nc2ccccc2c1=O | -18%
CC(C)N(c1ccccc1)c1ncnc(NCCC(=O)O)c1[N+](=O)[O-] | -1.4%
COc1ccc(-n2nc3c(c2NC(=O)Cc2cccc(C)c2)CS(=O)C3)cc1 (stereo unspecified) | -1.9%
COc1ccc(Br)cc1CN1CCN(C(=O)c2cccc(OC)c2OC)CC1 | 52.9% (active)
CCOC(=O)C1=C(C)NC(C)=C(C(=O)OCC)C1c1ccccn1 | 94.2% (active)
CCCCn1c(=S)[nH]c2ncccc2c1=O | 13.8%
O=C(O)CN(Cc1ccco1)S(=O)(=O)c1ccccc1 | -2.7%
O=S(=O)(NCc1cccnc1)c1ccc(Br)s1 | 14.7%
CC(C)C(=O)N1CCN(c2nc(-c3ccccc3)c3c(c2C#N)CC(C)(C)OC3)CC1 | 97.1% (active)
COc1ccc(C2C(C(=O)N3CCN(c4ccc(OC)cc4)CC3)c3ccccc3C(=O)N2C)cc1 (stereo unspecified) | 1.9%
COc1ccc(C2Nc3ccccc3C(=O)N2Cc2ccccc2)cc1Cn1nnc2ccccc21 (stereo unspecified) | 93.5% (active)
COc1ccc(CCNC(=O)CN(c2ccccc2)S(C)(=O)=O)cc1OC | 4.9%
Cc1ccc(C(c2nnnn2C(C)(C)C)N2CCc3ccccc3C2)cc1 (stereo unspecified) | -5.7%
COc1ccccc1Nc1ncc(C(C)=O)c(C)n1 | 18.7%
